Shown are actives, neighbours in structure and some others; about 32% of the full set was active somewhere.
CYP2C9 inhib: human CYP2C9 inhibition; P11712; CYP2C9 Supersomes, luciferin-H conversion, luminescence; inhibition, % at 5 µM; 96,000 compounds, 20% hits; AID 777;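 active = blocking of liver enzyme CYP2C9 beyond about 50% at 5 µM, limit read from the data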
CYP2C9 act: CYP2C9 (human) activation; P11712; recombinant CYP2C9, luciferin-H conversion, luminescence; hits give high values; factor 1 = untreated enzyme, 0 = blocked; activation factor at 5 µM; 96,000 compounds, 1.4% hits;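 active = activation factor of 2 or more for CYP2C9 at a 5 µM dose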;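 also: 0 = sulfaphenazole-blocked wells and 1 = vehicle-only wells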
CYP2C19 inh: blocks human cytochrome P450 2C19; P33261; CYP2C19 Supersomes, luciferin-H EGE luminescence, 30 min; inhibition, % at 5 µM; 96,000 compounds, 21% hits; AID 778;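 active = CYP2C19 inhibition above a set limit at 5 µM in the primary screen, cut at about 50% in these data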;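 also: plate controls were negative control wells for no effect and 2.5 mM tranylcypromine positive control for full effect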
Target sequence (P33261 whole entry, looked up): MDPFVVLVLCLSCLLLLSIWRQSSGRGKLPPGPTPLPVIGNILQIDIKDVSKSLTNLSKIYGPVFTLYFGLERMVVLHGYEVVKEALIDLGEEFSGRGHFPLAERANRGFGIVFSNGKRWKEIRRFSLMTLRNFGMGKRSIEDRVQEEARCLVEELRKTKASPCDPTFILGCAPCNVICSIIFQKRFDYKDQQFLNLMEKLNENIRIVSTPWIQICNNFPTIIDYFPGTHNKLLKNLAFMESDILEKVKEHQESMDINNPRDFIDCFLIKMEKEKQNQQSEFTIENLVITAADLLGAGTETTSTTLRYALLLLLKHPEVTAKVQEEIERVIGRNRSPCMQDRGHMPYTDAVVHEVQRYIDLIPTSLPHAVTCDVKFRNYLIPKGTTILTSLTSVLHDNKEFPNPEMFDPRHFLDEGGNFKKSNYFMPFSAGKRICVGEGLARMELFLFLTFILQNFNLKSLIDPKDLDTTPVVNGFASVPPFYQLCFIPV
PostGolgi ctrl: inhibits growth of the yeast control strain; efflux-deficient yeast background strain, growth absorbance A615, 16 h; inhibition, % at 10 µM; 98,000 compounds, 5% hits; AID 738
CYP2C19 act: activators of human cytochrome P450 2C19; activation factor at 5 µM; 96,000 tested, under 10 active; AID 1025; P33261; recombinant CYP2C19, luciferin-H EGE luminescence; hits give high values; 0 = fully inhibited enzyme, 1 = untreated enzyme;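 active = activation factor of at least 2 at 5 µM in the primary screen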;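 also: 0 = wells with 2.5 mM tranylcypromine and 1 = vehicle-only wells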
PostGolgi yeast: growth inhibition of a yeast mutant, post-Golgi transport screen; post-Golgi transport phenotypic cell assay; inhibition, % at 10 µM; 98,000 compounds, 0.9% hits; AID 739;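 also: yeast cells grown in 1536-well plates; yeast grown about 18 h at 30C before absorbance read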
* = called active by the depositor; . = no result given. Rule as the data show it, unless noted: active = inhibition above about 30%; inactive = the rest.

SMILES	CYP2C9 inhib	CYP2C9 act	CYP2C19 inh	PostGolgi ctrl	CYP2C19 act	PostGolgi yeast
CN1C(=O)/C(=C/c2ccccc2OCc2cccc(F)c2)NC1=S	65*	0.3	-2	7	1	-5
COC(=O)CCCC(=O)Nc1ccc(Cl)c(Cl)c1	.	.	.	15	.	3
O=C(CCCN1C(=O)CCC1=O)Nc1ccc(Br)cc1F	20	0.8	34	4	0.7	1
CCCc1[nH]nc2c1C(Cc1ccccc1)C(C#N)=C(N)O2 (configuration not stated)	6	0.9	68*	2	0.3	-1
Cc1ccc2cc(C=C(C#N)C#N)c(N3CCCCC3)nc2c1	26	0.7	6	36*	0.9	-3
COC(=O)c1nc2nc(C)cc(=O)n2[nH]1	4	1	0	12	1	-4
CCCC1c2ccc(C)n2CCN1C(=O)Nc1ccc(F)cc1 (configuration not stated)	15	0.8	23	-6	0.8	2
CCc1nnc(NC(=O)CSc2nnc(-c3ccoc3C)n2-c2ccc(C)cc2)s1	66*	0.3	64*	5	0.4	21
O=C(CC(NCCc1ccccc1)C(=O)O)Nc1ccc(O)cc1 (configuration not stated)	2	1	-2	-7	1	1
CCOc1cc(S(=O)(=O)NC2CCCC2)ccc1Cl	-31	1.3	38	7	0.6	-2
Cc1cc(C)nc(-n2nc(C)cc2NC(=O)CNC(C)c2ccccc2)n1 (configuration not stated)	43	0.6	48	34*	0.5	8
CCC(=O)N(Cc1cc2c(C)cc(C)cc2[nH]c1=O)C1CCCCC1	16	0.8	19	47*	0.8	9
COc1ccccc1CCNC(=O)c1ccc(C)o1	-11	1.1	68*	5	0.3	8
COC(=O)c1ccc(N/C=C/C(=O)c2ccc(OC)c(OC)c2)cc1	-84	1.8	6	-5	0.9	-3
Nn1c(SCC(=O)NC(=O)NCc2ccco2)nnc1-c1ccc(OC(F)F)cc1	31	0.7	71*	2	0.3	4
CCOc1ccccc1N1CCN(S(=O)(=O)c2ccc(F)c(F)c2)CC1	38	0.6	45	20	0.5	14
COc1cc(/C=c2\sc3nc(-c4ccncc4)nn3c2=O)ccc1OC(C)=O	76*	0.2	60*	12	0.4	2
CC(=O)Oc1cccc(N2C(=O)C3C4C=CC(C4)C3C2=O)c1 (configuration not stated)	8	0.9	12	13	0.9	19
CCC(SC1=N/C(=C/c2ccccc2OC)C(=O)N1c1ccccc1)C(=O)Nc1cc(C)on1 (configuration not stated)	67*	0.3	24	6	0.8	2
Cc1cc(=O)[nH]c(SCCCOc2ccccc2Cl)n1	29	0.7	45	15	0.5	6
CNC(=O)c1cc(S(=O)(=O)N(C)C)ccc1Cl	-16	1.2	-14	7	1.1	2
Cc1cc(C)c(OCCCCNCc2ccccc2)c(Cl)c1	22	0.8	43	9	0.6	1
C=CCN=C(C)C1=C(O)CCC1=O	-7	1.1	-11	-5	1.1	-8
Cc1ccccc1OCC(=O)NC1=NCCS1	38	0.6	51*	5	0.5	-3
COCCn1c(SCC(=O)Nc2cc(C)on2)nnc1-c1ccco1	26	0.7	26	4	0.7	1
SMILES	CYP2C9 inhib	CYP2C9 act	CYP2C19 inh	PostGolgi ctrl	CYP2C19 act	PostGolgi yeast
COc1ccccc1OCC(=O)Nc1cccc(-c2nc3ccccc3o2)c1	48	0.5	30	8	0.7	9
CCn1c(=O)c2cc(S(=O)(=O)NCc3ccccc3)ccc2n(CC)c1=O	13	0.9	16	-1	0.8	3
Cc1ccsc1C(=O)OCC(=O)Nc1sccc1C(N)=O	28	0.7	25	19	0.7	-5
O=C(NCc1ccco1)c1cccc(NC(=O)c2ccccc2)c1	93*	0.1	38	9	0.6	-7
Cc1ccc(C)c(NS(=O)(=O)c2cc(C(=O)Nc3cccc(N(C)S(C)(=O)=O)c3)ccc2C)c1	79*	0.2	24	2	0.8	2
Cc1csc(SCC(=O)Nc2ccccn2)n1	1	1	33	6	0.7	4
Cc1ccc(S(=O)(=O)NCc2cn3c(C)csc3n2)cc1	-9	1.1	20	14	0.8	-2
O=C(NCCCN1CCOCC1)[C@@H]1CSC2c3ccccc3C(=O)N21 (some centres not stated)	-18	1.2	-6	-3	1.1	-1
CC1CCN(C(=O)C(Cc2ccccc2)n2cccc2)CC1 (configuration not stated)	22	0.8	93*	-1	0.1	8
O=S(=O)(c1ccc(Cl)nc1)N1CCN(Cc2ccc3c(c2)OCO3)CC1	74*	0.3	63*	-2	0.4	22
O=C(CCCOc1ccccc1)Nc1ccncc1	97*	0	99*	-4	0	-2
CCCc1nnc(NC(=O)CCC(=O)O)s1	-9	1.1	-8	22	1.1	-8
CCOC(=O)c1sc(N)c(C#N)c1CSc1nc2ccc(C)cc2[nH]1	76*	0.2	77*	5	0.2	2
Cn1c(Cn2c(=O)sc3ccccc32)nnc1SCC(=O)NCc1ccccc1Cl	.	.	.	2	.	1
Cn1c(SCc2ccc(Cl)cc2)nc(C(F)(F)F)cc1=O	-3	1	6	-2	0.9	0
O=C(C1CCCN(Cc2cccs2)C1)N1CCCCCC1 (configuration not stated)	-1	1	0	-14	1	-2
COc1ccc(C(=O)Nc2ccc(N3CCOCC3)cc2)cc1OC	19	0.8	58*	0	0.4	0
C=CCNC(=O)C(=O)c1cccn1-c1ccsc1C(=O)OC	-1	1	93*	5	0.1	-12
CN1/C(=C\C(=O)c2ccco2)c2ccccc2CC1(C)C	17	0.8	6	2	0.9	9
COc1cc2[nH]c(=S)n(C3CCCC3)c(=O)c2cc1OC	21	0.8	14	19	0.9	-4
Cc1ccc(OCC(O)CN2CCN(Cc3ccc4c(c3)OCO4)CC2)c(C)c1 (configuration not stated)	13	0.9	25	30	0.8	100*
CCn1c(COc2ccc(=O)n(-c3ccccc3)n2)nnc1SCc1cccc(OC)c1	53*	0.5	17	7	0.8	-5
N#Cc1cn(CC(=O)O)c2ccccc12	-4	1	-11	-6	1.1	-8
CCC(C)[C@H](NC(=O)OC(C)(C)C)C(=O)N/N=C/c1ccc2nccnc2c1 (some centres not stated)	55*	0.5	-3	1	1	-6
